Results on ten molecules are retold here after PubChem BioAssay (NCI).

The nature of test [1]: NCI Yeast Anticancer Drug Screen. Data for the rad50 strain (AID 155).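 Further: 0% = growth of vehicle-only cultures of the same strain.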 The settings on record: S. cerevisiae rad50 strain growth inhibition, active compounds read high. In short, it runs like this:
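Inhibition values express reduced yeast growth in compound-treated cultures relative to vehicle-treated controls.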

A short description of test [2]: NCI Yeast Anticancer Drug Screen. Data for the mec2-1 strain (AID 157). The settings on record: S. cerevisiae mec2-1 strain, active compounds read high. The procedure, abridged: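 mec2-1 yeast strain, carrying an alteration in DNA damage repair or cell cycle control, was exposed to compounds; growth inhibition was measured relative to vehicle-treated controls.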
Test [3] can be described thus: NCI Yeast Anticancer Drug Screen. Data for the sgs1 mgt1 strain (AID 161).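 Further: 0% = growth of cultures given vehicle only.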 The conditions noted are these: S. cerevisiae sgs1 mgt1 strain, active compounds read high. The procedure, abridged:
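Yeast cells carrying a defined DNA-repair defect were exposed to test compounds. Growth inhibition was measured relative to vehicle-treated controls.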

Test [4] is described as follows: NCI Yeast Anticancer Drug Screen. Data for the cln2 rad14 strain (AID 165).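 Further: 0% = growth equal to vehicle treated cultures.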 The conditions noted are these: S. cerevisiae cln2 rad14 strain, active compounds read high. The procedure, abridged: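 Yeast carrying cln2 and rad14 alterations (cell cycle control and DNA damage repair) were exposed to compounds. Growth inhibition was measured against vehicle-treated controls.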

Test [5] can be described thus: NCI Yeast Anticancer Drug Screen. Data for the bub3 strain (AID 167). The settings on record: S. cerevisiae bub3 mutant strain, active compounds read high. In short, it runs like this:
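Steps: expose the mutant yeast strain to compound; grow alongside vehicle-treated cultures; measure growth; express inhibition against the vehicle cultures.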

Test [6] in a line: NCI Yeast Anticancer Drug Screen. Data for the mlh1 rad18 strain (AID 175). The conditions noted are these: S. cerevisiae mlh1 rad18 strain growth inhibition, active compounds read high. The procedure, abridged: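 Growth inhibition of the yeast strain was measured after compound exposure and expressed relative to vehicle-treated controls. The strain carries defined defects in DNA damage repair.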

Setting [7] is: at 5.0 µM (retest, dose inferred, filed as 0.5).
Where [8] appears, read: at 50.0 µM (retest, dose inferred, filed as 5.0).

About 79,000 compounds went through this panel and 15% of them were active in at least one assay; those are over-represented in the sample as a whole. Values without a mark were called inactive. Active and inactive are the calls of the source. No stated cut-off is given here; in the data, active means growth inhibition above about 70%; inactive means the rest.

For `CCC1(C)C(C#N)(C#N)C1(C#N)C#N`, the growth inhibition is -18% in test [1] (setting [7]); 95% (active) in test [1] (setting [8]); 81.7% (active) in test [1] (at 50.0 µM); -36% in test [2] (setting [7]); 95% (active) in test [2] (setting [8]); 92.6% (active) in test [2] (at 50.0 µM). Further, the growth inhibition in test [3] (setting [7]) is -36%; in test [3] (setting [8]), 66%; in test [3] (at 50.0 µM) it was 97.8% (active); in test [4] (setting [7]), -42%; in test [4] (setting [8]), 85% (active); in test [4] (at 50.0 µM), 43.7%. Further, the growth inhibition in test [5] (setting [7]) is -36%; in test [5] (setting [8]), 95% (active); in test [5] (at 50.0 µM), 95.4% (active); in test [6] (setting [7]) it was -46%; in test [6] (setting [8]), 95% (active); in test [6] (at 50.0 µM) it was 98.2% (active).

For the molecule `COc1cccc(C2c3cc4c(cc3OC(NNc3ccccc3)C2C)OCO4)c1OC` (stereo not given), the growth inhibition in test [1] (setting [7]) is 14%; in test [1] (setting [8]) it was 94% (active); in test [1] (at 50.0 µM), 73.2% (active); in test [2] (setting [7]), 3%; in test [2] (setting [8]), 94% (active); in test [2] (at 50.0 µM), 44.7%. The growth inhibition is 9% in test [3] (setting [7]); 86% (active) in test [3] (setting [8]); 44% in test [3] (at 50.0 µM); 11% in test [4] (setting [7]); 90% (active) in test [4] (setting [8]); 27.1% in test [4] (at 50.0 µM). The growth inhibition in test [5] (setting [7]) was 4%; in test [5] (setting [8]), 94% (active); in test [5] (at 50.0 µM) it was 34.2%; in test [6] (setting [7]) it was 24%; in test [6] (setting [8]), 93% (active); in test [6] (at 50.0 µM), 56.4%.

For the molecule `OC(/C=C/c1ccccc1)(c1ccccc1)c1nc2ccccc2s1` (stereo not given), the growth inhibition in test [1] (setting [7]) was 35%; in test [1] (setting [8]) it was 98% (active); in test [1] (at 50.0 µM), -8%; in test [2] (setting [7]), 59%; in test [2] (setting [8]), 98% (active); in test [2] (at 50.0 µM) it was 1.95%. Moreover, the growth inhibition in test [3] (setting [7]) is 5%; in test [3] (setting [8]), 97% (active); in test [3] (at 50.0 µM), -11.3%; in test [4] (setting [7]), 26%; in test [4] (setting [8]), 93% (active); in test [4] (at 50.0 µM) it was -23.1%. Further, the growth inhibition is 6% in test [5] (setting [7]); 98% (active) in test [5] (setting [8]); -12.8% in test [5] (at 50.0 µM); 20% in test [6] (setting [7]); 96% (active) in test [6] (setting [8]); -3.45% in test [6] (at 50.0 µM).

For `FC(F)(F)c1ccc(Cl)c(NC(=S)SC2CCCCC2)c1`, the growth inhibition is 5% in test [1] (setting [7]); 95% (active) in test [1] (setting [8]); 98.5% (active) in test [1] (at 50.0 µM); 0% in test [2] (setting [7]); 97% (active) in test [2] (setting [8]); 99.2% (active) in test [2] (at 50.0 µM). Moreover, the growth inhibition in test [3] (setting [7]) is 7%; in test [3] (setting [8]), 99% (active); in test [3] (at 50.0 µM) it was 99.3% (active); in test [4] (setting [7]), -30%; in test [4] (setting [8]), 88% (active); in test [4] (at 50.0 µM) it was 98.5% (active). Besides, the growth inhibition in test [5] (setting [7]) was 0%; in test [5] (setting [8]) it was 98% (active); in test [5] (at 50.0 µM), 98.8% (active); in test [6] (setting [7]), 7%; in test [6] (setting [8]) it was 97% (active); in test [6] (at 50.0 µM), 98.4% (active).

As for `O=C1NC(=S)S/C1=C\c1ccc(F)cc1`, the growth inhibition in test [1] (setting [7]) was -4%; in test [1] (setting [8]), 6%; in test [1] (at 50.0 µM), 76% (active); in test [2] (setting [7]), 7%; in test [2] (setting [8]), 15%; in test [2] (at 50.0 µM), 85.7% (active). In addition, the growth inhibition in test [3] (setting [7]) is 2%; in test [3] (setting [8]), 22%; in test [3] (at 50.0 µM), 74.1% (active); in test [4] (setting [7]), -9%; in test [4] (setting [8]) it was 1%; in test [4] (at 50.0 µM), 64.8%. Further, the growth inhibition in test [5] (setting [7]) was -2%; in test [5] (setting [8]), 0%; in test [5] (at 50.0 µM), 57%; in test [6] (setting [7]), -4%; in test [6] (setting [8]) it was 4%; in test [6] (at 50.0 µM), 80.3% (active).

As to `O=C(/C=C/c1ccc([N+](=O)[O-])o1)N1CCN(Cc2ccccc2)CC1`, the growth inhibition in test [1] (setting [7]) is 38%; in test [1] (setting [8]), 78% (active); in test [1] (at 50.0 µM), 75.1% (active); in test [2] (setting [7]) it was 33%; in test [2] (setting [8]) it was 75% (active); in test [2] (at 50.0 µM) it was 60%. Moreover, the growth inhibition in test [3] (setting [7]) is 55%; in test [3] (setting [8]), 92% (active); in test [3] (at 50.0 µM) it was 74% (active); in test [4] (setting [7]) it was 35%; in test [4] (setting [8]) it was 60%; in test [4] (at 50.0 µM) it was 38.8%. Moreover, the growth inhibition in test [5] (setting [7]) was 43%; in test [5] (setting [8]) it was 75% (active); in test [5] (at 50.0 µM) it was 62%; in test [6] (setting [7]), 52%; in test [6] (setting [8]), 91% (active); in test [6] (at 50.0 µM), 58.6%.

In the case of `COc1ccc(/C=C(\C(=O)c2ccc(O)cc2)c2ccccc2)cc1OC`, the growth inhibition in test [1] (setting [7]) was -5%; in test [1] (setting [8]), 97% (active); in test [1] (at 50.0 µM), 98.5% (active); in test [2] (setting [7]) it was -9%; in test [2] (setting [8]), 97% (active); in test [2] (at 50.0 µM), 98% (active). For the same molecule, the growth inhibition in test [3] (setting [7]) was 2%; in test [3] (setting [8]), 98% (active); in test [3] (at 50.0 µM) it was 96.2% (active); in test [4] (setting [7]), -5%; in test [4] (setting [8]) it was 99% (active); in test [4] (at 50.0 µM), 93.7% (active). Also, the growth inhibition is -4% in test [5] (setting [7]); 98% (active) in test [5] (setting [8]); 97.1% (active) in test [5] (at 50.0 µM); 0% in test [6] (setting [7]); 99% (active) in test [6] (setting [8]); 97.5% (active) in test [6] (at 50.0 µM).

Consider `COc1cccc(C=Nc2ccc(I)cc2)c1O.COc1cccc(C=Nc2ccc(I)cc2)c1O.[Co]`, for which the growth inhibition in test [1] (setting [7]) is 15%; in test [1] (setting [8]) it was 56%; in test [1] (at 50.0 µM), 29.4%; in test [2] (setting [7]), 11%; in test [2] (setting [8]), 25%; in test [2] (at 50.0 µM), 11.7%. In addition, the growth inhibition in test [3] (setting [7]) was 12%; in test [3] (setting [8]), 31%; in test [3] (at 50.0 µM) it was 30.2%; in test [4] (setting [7]) it was 10%; in test [4] (setting [8]), 19%; in test [4] (at 50.0 µM), 21%. Besides, the growth inhibition is 10% in test [5] (setting [7]); 9% in test [5] (setting [8]); 52.1% in test [5] (at 50.0 µM); 13% in test [6] (setting [7]); 37% in test [6] (setting [8]); 19.2% in test [6] (at 50.0 µM).

`O=C(c1ccccc1)C(Cl)c1ccccc1` (stereo not given): the growth inhibition in test [1] (setting [7]) was 9%; in test [1] (setting [8]), 99% (active); in test [1] (at 50.0 µM), 91.6% (active); in test [2] (setting [7]), -12%; in test [2] (setting [8]), 99% (active); in test [2] (at 50.0 µM) it was 95.2% (active). Moreover, the growth inhibition is 1% in test [3] (setting [7]); 97% (active) in test [3] (setting [8]); 97.5% (active) in test [3] (at 50.0 µM); 0% in test [4] (setting [7]); 41% in test [4] (setting [8]); 44% in test [4] (at 50.0 µM). For the same molecule, the growth inhibition in test [5] (setting [7]) is 51%; in test [5] (setting [8]), 99% (active); in test [5] (at 50.0 µM), 94% (active); in test [6] (setting [7]), 0%; in test [6] (setting [8]) it was 99% (active); in test [6] (at 50.0 µM) it was 95.2% (active).

`COc1ccc(NC(=O)CCC(=O)C(C)C(=O)c2ccccc2)cc1` (stereo not given): the growth inhibition in test [1] (setting [7]) is 0%; in test [1] (setting [8]) it was -1%; in test [1] (at 50.0 µM) it was 59.8%; in test [2] (setting [7]), -1%; in test [2] (setting [8]), 3%; in test [2] (at 50.0 µM), 16.2%. Further, the growth inhibition in test [3] (setting [7]) was 14%; in test [3] (setting [8]), 0%; in test [3] (at 50.0 µM), 26.8%; in test [4] (setting [7]) it was -1%; in test [4] (setting [8]) it was 10%; in test [4] (at 50.0 µM) it was 49.2%. Further, the growth inhibition is 0% in test [5] (setting [7]); 21% in test [5] (setting [8]); 21.6% in test [5] (at 50.0 µM); -2% in test [6] (setting [7]); 6% in test [6] (setting [8]); 24.3% in test [6] (at 50.0 µM).
